# From the supplement of paper PMC8728848
# The sample as a whole holds a higher share of the strongest signals than the screen did.
# B1: GALT1 615 (Arabidopsis thaliana), Q8L7F9 (protein)
# chain: DPMRGSHHHHHHGMASMTGGQQMGRDLYDDDDKSRLQKPYITAAASVVVTPNTTLPMEWLRITLPDFMKEARNTQEAISGDDIAVVSGLFVEQNVSKEEREPLLTWNRLESLVDNAQSLVNGVDAIKEAGIVWESLVSAVEAKKLVDVNENQTRKGKEELCPQFLSKMNATEADGSSLKLQIPCGLTQGSSITVIGIPDGLVGSFRIDLTGQPLPGEPDPPIIVHYNVRLLGDKSTEDPVIVQNSWTASQDWGAEERCPKFDPDMNKKVDDLDECNKMVGGEINRTSSTSLQSNTSRGVPVAREASKHEKYFPFKQGFLSVATLRVGTEGMQMTVDGKHITSFAFRDTLEPWLVSEIRITGDFRLISILA
# B2: GALT1 115 D492A (Arabidopsis thaliana), Q8L7F9 (protein)
# chain: DPMRGSHHHHHHGMASMTGGQQMGRDLYDDDDKSRLQKPYITAAASVVVTPNTTLPMEWLRITLPDFMKEARNTQEAISGDDIAVVSGLFVEQNVSKEEREPLLTWNRLESLVDNAQSLVNGVDAIKEAGIVWESLVSAVEAKKLVDVNENQTRKGKEELCPQFLSKMNATEADGSSLKLQIPCGLTQGSSITVIGIPDGLVGSFRIDLTGQPLPGEPDPPIIVHYNVRLLGDKSTEDPVIVQNSWTASQDWGAEERCPKFDPDMNKKVDDLDECNKMVGGEINRTSSTSLQSNTSRGVPVAREASKHEKYFPFKQGFLSVATLRVGTEGMQMTVDGKHITSFAFRDTLEPWLVSEIRITGDFRLISILASGLPTSEESEHVVDLEALKSPTLSPLRPLDLVIGVFSTANNFKRRMAVRRTWMQYDDVRSGRVAVRFFVGLHKSPLVNLELWNEARTYGDVQLMPFVDYYSLISWKTLAICIFGTEVDSAKFIMKTDDAAFVRVDEVLLSLSMTNNTRGLIYGLINSDSQPIRNPDSKWYISYEEWPEEKYPPWAHGPGYIVSRDIAESVGKLFKEGNLKMFKLEDVAMGIWIAELTKHGLEPHYENDGRIISDGCKDGYVVAHYQSPAEMTCLWRKYQETKRSLCCREW
# Key:
# Experiment in all cases: glycan array binding signal (z-score within array); higher = stronger binding
# Settings in all cases: glycan notation: IUPAC condensed, linker removed
# [1] = molecular target: Fuc(a1-2)Gal(b1-3)GalNAc(b1-3)Gal
# Summary of the method: (§1)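 Glycan array data came from 3228 arrays in the Consortium for Functional Glycomics database, and only arrays with an available protein sequence were kept. Glycan names were put into IUPAC-condensed notation, and columns mapping to the same glycan were averaged. The binding signal is a within-array Z-score, averaged across arrays of one protein sequence run at different concentrations or buffers and across linkers. A negative Z-score can be read as non-binding.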
# Fuc(a1-2)Gal(b1-4)GlcNAc = molecular target: Fuc(a1-2)Gal(b1-4)GlcNAc
# Summary of the method: as §1
# [2] = molecular target: Fuc(a1-2)Gal(b1-4)[Fuc(a1-3)]GlcNAc
# Summary of the method: as §1
# [3] = molecular target: Fuc(a1-2)Gal(b1-4)[Fuc(a1-3)]GlcNAc(b1-3)Gal(b1-4)[Fuc(a1-3)]GlcNAc(b1-3)Gal(b1-4)[Fuc(a1-3)]GlcNAc
# Summary of the method: as §1
# [4] = molecular target: Fuc(a1-2)[GalNAc(a1-3)]Gal(b1-4)[Fuc(a1-3)]GlcNAc
# Summary of the method: as §1
# [5] = molecular target: Gal(b1-3)GalNAc(b1-4)Gal(b1-4)Glc
# Summary of the method: as §1
# [6] = molecular target: Gal(b1-3)GlcNAc(b1-3)Gal(b1-3)GlcNAc
# Summary of the method: as §1
# [7] = molecular target: Gal(b1-4)GlcNAc(b1-2)Man(a1-3)Man(b1-4)GlcNAc(b1-4)GlcNAc
# Summary of the method: as §1
# [8] = molecular target: Gal(b1-4)GlcNAc(b1-2)Man(a1-3)[Gal(b1-4)GlcNAc(b1-2)Man(a1-6)]Man(b1-4)GlcNAc(b1-4)GlcNAc
# Summary of the method: as §1
# [9] = molecular target: Gal(b1-4)GlcNAc(b1-6)GalNAc
# Summary of the method: as §1
# Gal3S(b1-4)GlcNAc = molecular target: Gal3S(b1-4)GlcNAc
# Summary of the method: as §1
# Gal3S(b1-4)GlcNAc6S = molecular target: Gal3S(b1-4)GlcNAc6S
# Summary of the method: as §1
# Gal6S(b1-4)GlcNAc6S = molecular target: Gal6S(b1-4)GlcNAc6S
# Summary of the method: as §1
# Glc(a1-4)Glc = molecular target: Glc(a1-4)Glc
# Summary of the method: as §1
# [10] = molecular target: GlcNAc(a1-4)Gal(b1-4)GalNAc
# Summary of the method: as §1
# [11] = molecular target: GlcNAc(a1-4)Gal(b1-4)GlcNAc(b1-3)Gal(b1-4)GlcNAc
# Summary of the method: as §1
# [12] = molecular target: GlcNAc(b1-2)Man(a1-3)[GlcNAc(b1-2)Man(a1-6)]Man(b1-4)GlcNAc(b1-4)[Fuc(a1-6)]GlcNAc
# Summary of the method: as §1
# GlcNAc(b1-3)GalNAc = molecular target: GlcNAc(b1-3)GalNAc
# Summary of the method: as §1
# [13] = molecular target: GlcNAc(b1-3)[GlcNAc(b1-6)]Gal(b1-4)GlcNAc
# Summary of the method: as §1
# Kdn(a2-3)Gal(b1-3)GalNAc = molecular target: Kdn(a2-3)Gal(b1-3)GalNAc
# Summary of the method: as §1
# [14] = molecular target: Man(a1-2)Man(a1-6)[Man(a1-3)]Man(a1-6)[Man(a1-2)Man(a1-2)Man(a1-3)]Man(b1-4)GlcNAc(b1-4)GlcNAc
# Summary of the method: as §1
# [15] = molecular target: Neu5Ac(a2-3)Gal(b1-3)GlcNAc6S
# Summary of the method: as §1
# [16] = molecular target: Neu5Ac(a2-3)Gal(b1-4)GlcNAc(b1-6)[Neu5Ac(a2-3)Gal(b1-3)]GalNAc
# Summary of the method: as §1
# [17] = molecular target: Neu5Ac(a2-3)Gal(b1-4)GlcNAc6S
# Summary of the method: as §1
# [18] = molecular target: Neu5Ac(a2-3)Gal(b1-4)[Fuc(a1-3)]GlcNAc(b1-3)Gal(b1-4)GlcNAc
# Summary of the method: as §1
# [19] = molecular target: Neu5Gc(b2-6)Gal(b1-4)GlcNAc
# Summary of the method: as §1
# [20] = molecular target: Fuc(a1-2)Gal(b1-4)GlcNAc(b1-3)Gal(b1-4)GlcNAc(b1-3)Gal(b1-4)GlcNAc
# Summary of the method: as §1
# [21] = molecular target: Fuc(a1-2)Gal(b1-4)[Fuc(a1-3)]GlcNAc(b1-3)Gal(b1-4)[Fuc(a1-3)]GlcNAc
# Summary of the method: as §1
# [22] = molecular target: Fuc(a1-2)[Gal(a1-3)]Gal(b1-3)GlcNAc
# Summary of the method: as §1
# [23] = molecular target: Fuc(a1-3)[Gal(b1-4)]GlcNAc(b1-2)Man(a1-3)[Fuc(a1-3)[Gal(b1-4)]GlcNAc(b1-2)Man(a1-6)]Man(b1-4)GlcNAc(b1-4)GlcNAc
# Summary of the method: as §1
# [24] = molecular target: Fuc(a1-3)[Neu5Ac(a2-3)]Gal(b1-4)GlcNAc(b1-3)GalNAc
# Summary of the method: as §1
# [25] = molecular target: Gal(b1-3)GalNAc(a1-3)[Fuc(a1-2)]Gal(b1-4)GlcNAc
# Summary of the method: as §1
# [26] = molecular target: Gal(b1-3)[Fuc(a1-4)]GlcNAc(b1-2)Man(a1-3)[Gal(b1-3)[Fuc(a1-4)]GlcNAc(b1-2)Man(a1-6)]Man(b1-4)GlcNAc(b1-4)[Fuc(a1-6)]GlcNAc
# Summary of the method: as §1
# [27] = molecular target: Gal(b1-4)GlcNAc(b1-3)GalNAc
# Summary of the method: as §1
# [28] = molecular target: Gal3S(b1-3)[Fuc(a1-4)]GlcNAc
# Summary of the method: as §1
# [29] = molecular target: GlcNAc(a1-4)Gal(b1-4)GlcNAc(b1-3)Gal(b1-4)[Fuc(a1-3)]GlcNAc(b1-3)Gal(b1-4)[Fuc(a1-3)]GlcNAc
# Summary of the method: as §1
# [30] = molecular target: GlcNAc(b1-3)Gal(b1-3)GalNAc
# Summary of the method: as §1
# [31] = molecular target: Man(a1-2)Man(a1-2)Man(a1-3)Man
# Summary of the method: as §1
# Man(a1-3)[Man(a1-6)]Man = molecular target: Man(a1-3)[Man(a1-6)]Man
# Summary of the method: as §1
# [32] = molecular target: Man(a1-3)[Man(a1-6)]Man(a1-6)[Man(a1-2)Man(a1-3)]Man(b1-4)GlcNAc(b1-4)GlcNAc
# Summary of the method: as §1
# [33] = molecular target: Neu5Ac(a2-3)Gal(b1-3)GalNAc(b1-4)[Neu5Ac(a2-3)]Gal(b1-4)Glc
# Summary of the method: as §1
# [34] = molecular target: Neu5Ac(a2-3)Gal(b1-4)GlcNAc(b1-3)GalNAc
# Summary of the method: as §1
# [35] = molecular target: Neu5Ac(a2-3)Gal(b1-4)[Fuc(a1-3)]GlcNAc6S
# Summary of the method: as §1
# [36] = molecular target: Neu5Ac(a2-6)Gal(b1-4)GlcNAc(b1-2)Man(a1-3)[Neu5Ac(a2-6)Gal(b1-4)GlcNAc(b1-2)Man(a1-6)]Man(b1-4)GlcNAc(b1-4)GlcNAc
# Summary of the method: as §1
# [37] = molecular target: Neu5Ac(a2-6)Gal(b1-4)GlcNAc(b1-2)Man(a1-6)[Gal(b1-4)GlcNAc(b1-2)Man(a1-3)]Man(b1-4)GlcNAc(b1-4)GlcNAc
# Summary of the method: as §1
# [38] = molecular target: Neu5Ac(a2-6)Gal(b1-4)GlcNAc(b1-2)Man(a1-6)[Man(a1-3)]Man(b1-4)GlcNAc(b1-4)GlcNAc
# Summary of the method: as §1
# [39] = molecular target: Neu5Ac(a2-6)Gal(b1-4)GlcNAc6S
# Summary of the method: as §1
# Neu5Ac(a2-8)Neu5Ac = molecular target: Neu5Ac(a2-8)Neu5Ac
# Summary of the method: as §1
# [40] = molecular target: Neu5Ac(a2-8)Neu5Ac(a2-3)[GalNAc(b1-4)]Gal(b1-4)Glc
# Summary of the method: as §1
binder,measurement,setting,value
B1,glycan array binding signal (z-score),[1],8.63
same,glycan array binding signal (z-score),Fuc(a1-2)Gal(b1-4)GlcNAc,-0.374
same,glycan array binding signal (z-score),[2],4.77
same,glycan array binding signal (z-score),[3],1.95
same,glycan array binding signal (z-score),[4],1.82
same,glycan array binding signal (z-score),[5],-0.508
same,glycan array binding signal (z-score),[6],-0.271
same,glycan array binding signal (z-score),[7],-0.484
same,glycan array binding signal (z-score),[8],0.081
same,glycan array binding signal (z-score),[9],-0.439
same,glycan array binding signal (z-score),Gal3S(b1-4)GlcNAc,-0.208
same,glycan array binding signal (z-score),Gal3S(b1-4)GlcNAc6S,-0.044
same,glycan array binding signal (z-score),Gal6S(b1-4)GlcNAc6S,-0.309
same,glycan array binding signal (z-score),Glc(a1-4)Glc,3.74
same,glycan array binding signal (z-score),[10],8
same,glycan array binding signal (z-score),[11],-0.46
same,glycan array binding signal (z-score),[12],6.45
same,glycan array binding signal (z-score),GlcNAc(b1-3)GalNAc,-0.386
same,glycan array binding signal (z-score),[13],-0.348
same,glycan array binding signal (z-score),Kdn(a2-3)Gal(b1-3)GalNAc,-0.772
same,glycan array binding signal (z-score),[14],-0.415
same,glycan array binding signal (z-score),[15],-0.079
same,glycan array binding signal (z-score),[16],-0.225
same,glycan array binding signal (z-score),[17],-0.078
same,glycan array binding signal (z-score),[18],0.904
same,glycan array binding signal (z-score),[19],-0.419
B2,glycan array binding signal (z-score),[1],1.79
same,glycan array binding signal (z-score),[20],6.73
same,glycan array binding signal (z-score),[2],8.05
same,glycan array binding signal (z-score),[21],-0.068
same,glycan array binding signal (z-score),[22],-0.352
same,glycan array binding signal (z-score),[23],-0.034
same,glycan array binding signal (z-score),[24],-0.012
same,glycan array binding signal (z-score),[25],0.06
same,glycan array binding signal (z-score),[26],-0.152
same,glycan array binding signal (z-score),[27],-0.374
same,glycan array binding signal (z-score),[9],-0.406
same,glycan array binding signal (z-score),[28],-0.223
same,glycan array binding signal (z-score),Gal3S(b1-4)GlcNAc,-0.298
same,glycan array binding signal (z-score),[29],2.05
same,glycan array binding signal (z-score),[12],2.9
same,glycan array binding signal (z-score),[30],1.5
same,glycan array binding signal (z-score),[31],0.15
same,glycan array binding signal (z-score),Man(a1-3)[Man(a1-6)]Man,-0.244
same,glycan array binding signal (z-score),[32],0.404
same,glycan array binding signal (z-score),[33],-0.335
same,glycan array binding signal (z-score),[34],-0.152
same,glycan array binding signal (z-score),[18],0.671
same,glycan array binding signal (z-score),[35],-0.172
same,glycan array binding signal (z-score),[36],0.357
same,glycan array binding signal (z-score),[37],-0.362
same,glycan array binding signal (z-score),[38],-0.139
same,glycan array binding signal (z-score),[39],0.087
same,glycan array binding signal (z-score),Neu5Ac(a2-8)Neu5Ac,-0.221
same,glycan array binding signal (z-score),[40],-0.078
same,glycan array binding signal (z-score),[19],0.041
